Assay results as given in PubChem BioAssay.
Active and inactive are the calls of the source. Unless noted, no rule for the calls is given here.

Key:
[1] = A549 cell viability effects, profiling panel, calcein-AM fluorescence, 48 h, basal (AID 1162); conditions: higher = more signal; also: test concentration not given here
[2] = adipocyte viability effects, profiling panel, cell-based, 3T3-L1 adipocytes, calcein-AM fluorescence, 48 h, basal (AID 1163); conditions: 3T3-L1 adipocytes viability, higher = more signal; also: test concentration not given here
[3] = HepG2 cell viability effects, profiling panel, calcein-AM fluorescence, 48 h, basal (AID 1164); conditions: higher = more signal; also: test concentration not given here
[4] = MM1S cell viability effects, profiling panel, calcein-AM fluorescence, 48 h, basal (AID 1165); conditions: higher = more signal;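 also: viability of MM1S multiple myeloma cells under basal unstimulated conditions; test concentration not given here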
[5] = basal RPMI8226 viability, no added stimulus, profiling panel, cell-based, calcein-AM fluorescence, 48 h, PK04 Diversity Set (AID 1166); conditions: RPMI8226 myeloma viability, higher = more signal;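 also: cells grown under basal conditions without added stimulus; test concentration not given here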
[6] = basal HepG2 mitochondrial membrane potential changes, profiling panel, cell-based, JC-1 fluorescence, 24 h, 100 nL compound (AID 1167); conditions: higher = more signal; also: test concentration not given here
[7] = basal 3T3-L1 adipocyte mitochondrial potential changes, profiling panel, cell-based, JC-1 fluorescence, 3T3-L1 adipocytes, 24 h, 100 nL compound (AID 1168); conditions: JC-1 mitochondrial fluorescence, higher = more signal, called active from +8 up or from −8 down; also: test concentration not given here
[8] = basal RPMI8226 mitochondrial membrane potential changes, profiling panel, cell-based, JC-1 fluorescence, 24 h, 100 nL compound (AID 1169); conditions: RPMI8226 myeloma, JC-1 mitochondrial potential fluorescence, higher = more signal; also: test concentration not given here
[9] = basal MM1S mitochondrial membrane potential changes, profiling panel, cell-based, JC-1 fluorescence, 24 h, 100 nL compound (AID 1170); conditions: higher = more signal; also: test concentration not given here
[10] = A549 lung cancer cell viability effects, profiling panel, resazurin fluorescence, 24 h, PK04 Diversity Set (AID 1171); conditions: higher = more signal, called active from +8 up or from −8 down; also: test concentration not given here
[11] = HepG2 liver cancer cell viability effects, profiling panel, resazurin fluorescence, 24 h, PK04 Diversity Set (AID 1172); conditions: higher = more signal; also: test concentration not given here
[12] = basal S. cerevisiae growth modulation, no modifier, primary screen, OD600, strain BY4716, 24 h, basal condition (AID 1173); conditions: OD600, 24 h, higher = more signal, called active from +8 up or from −8 down
[13] = MM1S myeloma cell viability, profiling panel, resazurin fluorescence, basal, 24 h, PK04 Diversity Set (AID 1174); conditions: higher = more signal, called active from +8 up or from −8 down;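 also: MM1S multiple myeloma cell line; test concentration not given here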
[14] = molecular target: Dihydroorotate dehydrogenase (quinone), mitochondrial (Plasmodium falciparum (isolate 3D7)) (UniProt Q08210); assay: PfDHODH enzyme inhibitors, primary screen, biochemical, C-terminal His tag, absorbance 600 nm (AID 1175); conditions: DCIP absorbance 600 nm, higher = more signal, called active from +8 up or from −8 down;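 also: recombinant parasite enzyme with a five histidine tag at its C terminus; test concentration not given here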
Dihydroorotate dehydrogenase (quinone), mitochondrial (Plasmodium falciparum (isolate 3D7)), sequence (Q08210 whole entry, looked up): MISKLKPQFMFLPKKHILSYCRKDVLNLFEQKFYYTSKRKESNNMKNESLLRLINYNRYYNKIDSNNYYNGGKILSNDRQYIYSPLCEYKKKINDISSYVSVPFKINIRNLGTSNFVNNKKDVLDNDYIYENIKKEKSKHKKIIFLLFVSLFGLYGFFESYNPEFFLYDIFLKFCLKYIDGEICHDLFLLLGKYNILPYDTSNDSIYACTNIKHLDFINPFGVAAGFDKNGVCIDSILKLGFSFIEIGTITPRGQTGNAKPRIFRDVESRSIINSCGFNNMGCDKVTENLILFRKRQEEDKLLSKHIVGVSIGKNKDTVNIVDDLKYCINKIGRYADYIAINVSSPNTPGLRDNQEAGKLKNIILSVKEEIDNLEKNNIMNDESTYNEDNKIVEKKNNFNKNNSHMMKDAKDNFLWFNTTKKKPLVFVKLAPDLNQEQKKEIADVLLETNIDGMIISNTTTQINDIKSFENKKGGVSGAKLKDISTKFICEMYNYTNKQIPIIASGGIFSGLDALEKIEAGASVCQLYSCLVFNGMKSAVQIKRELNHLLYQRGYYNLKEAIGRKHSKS

[15] = P. aeruginosa biofilm formation inhibitors, primary screen, strain PAO1, LB-PBS medium, absorbance 600 nm (AID 1176); also: test concentration not given here; conditions: P. aeruginosa PAO1 growth/biofilm, A600, 12 h; higher = more signal
[16] = S. cerevisiae RM11-1a growth modifiers, primary screen, strain RM11-1a, OD600, basal, 24 h (AID 1177); conditions: OD600, 24 h, higher = more signal, called active from +8 up or from −8 down;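 also: cultures grown under basal conditions with no added stressor; test concentration not given here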
[17] = E. coli acrAB mutant growth effects, primary screen, E. coli filamentation inducers, strain DRC39, OD650, 24 h (AID 1178); conditions: higher = more signal, called active from +8 up or from −8 down;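 also: growth measured as culture turbidity by optical density at 650 nm; test concentration not given here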
[18] = E. coli acrAB mutant growth effects, primary screen, E. coli filamentation inducers, strain DRC39, OD650, 48 h (AID 1179);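 also: screen aims at cell division blockers that make cells filament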; conditions: E. coli DRC39 delta-acrAB growth, higher = more signal, called active from +8 up or from −8 down
[19] = RPMI8226 myeloma cell viability, profiling panel, resazurin fluorescence, basal, 24 h, PK04 Diversity Set (AID 1180); conditions: higher = more signal;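 also: RPMI8826 multiple myeloma cell line at 5000 cells per well; test concentration not given here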
[20] = molecular target: E3 ubiquitin-protein ligase XIAP (Homo sapiens) (UniProt P98170); assay: XIAP binders, primary screen, biophysical, small-molecule microarray, fluorescence 635 nm (AID 1181); conditions: small-molecule microarray binding, higher = more signal;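 also: score merges 667 nm emission and signal to noise over triplicate slides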
E3 ubiquitin-protein ligase XIAP (Homo sapiens), sequence (P98170 whole entry, looked up): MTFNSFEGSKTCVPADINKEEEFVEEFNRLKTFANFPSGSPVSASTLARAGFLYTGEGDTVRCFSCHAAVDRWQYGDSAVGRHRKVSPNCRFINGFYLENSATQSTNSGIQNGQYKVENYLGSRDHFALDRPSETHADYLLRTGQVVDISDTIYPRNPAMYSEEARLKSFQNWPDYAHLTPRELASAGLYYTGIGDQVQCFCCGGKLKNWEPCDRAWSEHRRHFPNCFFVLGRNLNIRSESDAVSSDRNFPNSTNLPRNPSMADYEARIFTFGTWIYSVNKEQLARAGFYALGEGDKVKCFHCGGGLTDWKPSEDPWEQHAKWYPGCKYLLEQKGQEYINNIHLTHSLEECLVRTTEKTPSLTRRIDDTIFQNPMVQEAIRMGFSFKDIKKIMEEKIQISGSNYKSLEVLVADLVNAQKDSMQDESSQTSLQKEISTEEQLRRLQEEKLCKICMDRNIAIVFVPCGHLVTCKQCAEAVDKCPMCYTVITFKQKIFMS

Row | SMILES | z-score [1] | z-score [2] | z-score [3] | z-score [4] | z-score [5] | z-score [6] | z-score [7] | z-score [8] | z-score [9] | z-score [10] | z-score [11] | z-score [12] | z-score [13] | composite z-score [14] | z-score [15] | z-score [16] | z-score [17] | z-score [18] | z-score [19] | composite z-score [20]
1 | COC(=O)CC=C[C@@H](C)[C@@H](C=NOCC[C@@H]1C=C[C@H](OC(C)=O)[C@@H](COC(C)=O)O1)OC | 1.29 | -0.0264 | 0.436 | -0.616 | 0.238 | -0.514 | -0.43 (inactive) | -0.133 | -0.324 | -0.393 (inactive) | -0.269 | 0.557 (inactive) | -0.104 (inactive) | 0.558 (inactive) | -0.242 (inactive) | 0.47 (inactive) | 0.157 (inactive) | 0.138 (inactive) | -0.325 | 0.0506
2 | CO[C@H](C1CCCCC1)[C@H](C)C=CCC(=O)OCCCc1ccccc1 | 0.19 | -0.518 | -0.0782 | -0.237 | 0.182 | 0.639 | -0.249 (inactive) | 0.773 | -0.199 | 0.301 (inactive) | 0.159 | 0.878 (inactive) | 0.227 (inactive) | 0.503 (inactive) | -0.315 (inactive) | 1.63 (inactive) | -0.778 (inactive) | -0.417 (inactive) | -0.0411 | -0.193
3 | O=C1[C@H]2[C@H]3[C@H](O)[C@H](O)CC(=NOCc4ccccc4)[C@H]3CC[C@H]2C(=O)N1Cc1ccc2c(c1)OCO2 | 0.446 | 0.717 | -1.25 | 0.424 | -1.69 | 0.701 | -0.802 (inactive) | 0.0189 | 0.349 | 0.392 (inactive) | 0.616 | -0.0033 (inactive) | 0.13 (inactive) | -0.51 (inactive) | -0.695 (inactive) | 0.0065 (inactive) | 0.698 (inactive) | -1.38 (inactive) | 0.129 | -0.0663
4 | CC(C)(C)N1C(=O)[C@H]2[C@H]3[C@H](O)[C@H](O)CC(=O)[C@@H]3CC[C@H]2C1=O | -0.743 | 0.436 | 0.178 | -0.102 | -0.052 | -0.323 | -0.715 (inactive) | 0.967 | 0.419 | 0.756 (inactive) | -0.0291 | -0.693 (inactive) | -0.0757 (inactive) | -0.251 (inactive) | 0.27 (inactive) | -0.736 (inactive) | -0.268 (inactive) | -0.653 (inactive) | -0.0415 | -0.177
5 | CC(=O)OC[C@H]1O[C@@H](ON=C(C)CCN2CCCc3nc(C)c(C)cc32)[C@H](OC(C)=O)[C@@H](OC(C)=O)[C@@H]1OC(C)=O | -0.984 | 0.191 | -0.563 | -1.05 | -2.45 | -0.0457 | 0.553 (inactive) | -0.572 | -0.903 | 0.0264 (inactive) | -0.288 | 0.131 (inactive) | 0.188 (inactive) | -2.04 (inactive) | -0.503 (inactive) | -0.45 (inactive) | -0.925 (inactive) | -1.26 (inactive) | 0.529 | -0.138
6 | CCOC(=O)NN=C1C[C@@H](O)[C@@H](O)[C@@H]2[C@@H]3C(=O)N([C@@H](C)c4ccccc4)C(=O)[C@@H]3CC[C@H]12 | -0.0339 | -0.584 | -0.102 | 0.136 | -0.177 | -0.39 | 0.29 (inactive) | 0.104 | -0.476 | -0.193 (inactive) | 0.384 | 0.448 (inactive) | -0.495 (inactive) | -0.309 (inactive) | 0.0942 (inactive) | -0.362 (inactive) | -0.212 (inactive) | -0.102 (inactive) | 0.331 | -0.0076
7 | CON=C1[C@H]2CCn3c(=O)n(-c4ccccc4)c(=O)n3[C@H]2[C@H](O)[C@@H]2O[C@H]12 | 0.828 | 0.384 | 0.739 | -0.211 | 0.483 | -1.17 | 1.86 (inactive) | 0.391 | 0.68 | -0.378 (inactive) | 0.348 | -1.45 (inactive) | 0.333 (inactive) | -0.984 (inactive) | 0.335 (inactive) | -2.21 (inactive) | 0.0966 (inactive) | -1.03 (inactive) | 0.116 | 0.0159
8 | CO[C@H]1COC(=O)CC=C[C@@H](C)[C@H](OC)COC(=O)CCC[C@@H]1C | -0.71 | -0.0523 | 0.0225 | 0.0987 | 0.102 | -0.639 | -0.399 (inactive) | -0.509 | -0.135 | 0.795 (inactive) | 0.855 | -0.966 (inactive) | 0.818 (inactive) | -0.526 (inactive) | -0.172 (inactive) | -1.45 (inactive) | 0.153 (inactive) | 0.039 (inactive) | 0.518 | 0.523
9 | CCOC(=O)[C@H](Cc1ccccc1)NC(=O)CCC1CC(OC(=O)NCc2cccc3ccccc23)CC2(CCCC(COC(=O)NCc3ccccc3)O2)O1 (stereo not given in full) | 0.143 | 0.919 | -1.03 | 0.418 | -0.653 | 1.12 | -0.39 (inactive) | -0.839 | -1.18 | 0.682 (inactive) | 0.466 | -2.55 (inactive) | 1.12 (inactive) | -2.79 (inactive) | 0.709 (inactive) | -2.62 (inactive) | -0.964 (inactive) | -1.23 (inactive) | 1.03 | 0.171
